Measurements taken from PubChem BioAssay (NCI).
“And” between values parts separate entries of the source, which are not always exact repeats. Equal entries are not always repeated. About 83,000 compounds went through this panel and 20% of them were active in at least one assay; those are over-represented in the sample as a whole.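 Compound tested at a single concentration for 48 hours in 96-well plates; a percent growth value below 10 was scored as active.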 The source made the active and inactive calls.

Experiments:
Experiment in all cases: NCI-60 one-dose screen, 48 h (100 = growth as untreated, 0 = no growth, -100 = all killed)
Settings in all cases: 10 µM unless noted
SK-MEL-2 melanoma = test system: SK-MEL-2 melanoma
EKVX NSCLC = test system: EKVX NSCLC
SN12C renal = test system: SN12C renal
UO-31 renal = test system: UO-31 renal
TK-10 renal = test system: TK-10 renal
ACHN renal = test system: ACHN renal
CAKI-1 renal = test system: CAKI-1 renal
A498 renal = test system: A498 renal
CCRF-CEM leukemia = test system: CCRF-CEM leukemia
MOLT-4 leukemia = test system: MOLT-4 leukemia
RPMI-8226 leukemia = test system: RPMI-8226 leukemia
OVCAR-8 ovarian = test system: OVCAR-8 ovarian
OVCAR-5 ovarian = test system: OVCAR-5 ovarian
OVCAR-4 ovarian = test system: OVCAR-4 ovarian
SK-OV-3 ovarian = test system: SK-OV-3 ovarian
IGROV1 ovarian = test system: IGROV1 ovarian
OVCAR-3 ovarian = test system: OVCAR-3 ovarian
HS 578T breast = test system: HS 578T breast
NCI/ADR-RES ovarian = test system: NCI/ADR-RES ovarian
SR leukemia = test system: SR leukemia

Row | Compound | growth (SK-MEL-2 melanoma) | growth (EKVX NSCLC) | growth (SN12C renal) | growth (UO-31 renal) | growth (TK-10 renal) | growth (ACHN renal) | growth (CAKI-1 renal) | growth (A498 renal) | growth (CCRF-CEM leukemia) | growth (MOLT-4 leukemia) | growth (RPMI-8226 leukemia) | growth (OVCAR-8 ovarian) | growth (OVCAR-5 ovarian) | growth (OVCAR-4 ovarian) | growth (SK-OV-3 ovarian) | growth (IGROV1 ovarian) | growth (OVCAR-3 ovarian) | growth (HS 578T breast) | growth (NCI/ADR-RES ovarian) | growth (SR leukemia)
1 | CCOc1ccc2nc3cc(N)ccc3c(N)c2c1 | 20% (inactive) and 24.6% (inactive) | 57.3% (inactive) and 80% (inactive) | 18.5% (inactive) | 74.9% (inactive) and 63% (inactive) | 117% (inactive) and 122% (inactive) | 90% (inactive) and 83.7% (inactive) | 100% (inactive) and 108% (inactive) | 71% (inactive) and 79.9% (inactive) | 68.5% (inactive) and 54.2% (inactive) | 34.9% (inactive) and 25.3% (inactive) | 113% (inactive) and 86.4% (inactive) | 28.9% (inactive) and 29.6% (inactive) | 94.1% (inactive) and 99.6% (inactive) | 56.6% (inactive) and 49.2% (inactive) | 61% (inactive) and 76.5% (inactive) | 69.9% (inactive) and 99.4% (inactive) | 35.3% (inactive) and 22.8% (inactive) | 28.8% (inactive) | 88.4% (inactive) and 71.8% (inactive) | –
2 | CC[N+](CC)(CC(=O)Nc1c(C)cccc1C)Cc1ccccc1 | 107% (inactive) and 119% (inactive) | 106% (inactive) and 100% (inactive) | 85.9% (inactive) and 100% (inactive) | 92.6% (inactive) and 71.6% (inactive) | 144% (inactive) and 90.9% (inactive) | 98.5% (inactive) and 101% (inactive) | 108% (inactive) and 91.9% (inactive) | 106% (inactive) and 107% (inactive) | 2.65% (active) | 99.8% (inactive) and 98.6% (inactive) | 74% (inactive) and 113% (inactive) | – | 119% (inactive) and 99.1% (inactive) | – | 102% (inactive) and 107% (inactive) | 85.4% (inactive) and 94.5% (inactive) | 104% (inactive) and 109% (inactive) | 109% (inactive) | – | 92.4% (inactive)
3 | C/C(=N\NC(=O)c1ccncc1)c1ccccc1O | 75.3% (inactive) and 18.8% (inactive) | 16.5% (inactive) and 31.5% (inactive) | 45.9% (inactive) and 46.9% (inactive) | 31.3% (inactive) and 20.6% (inactive) | 34.7% (inactive) and 37.4% (inactive) | 26.3% (inactive) and 26.5% (inactive) | 10.4% (inactive) | 68.9% (inactive) | 16% (inactive) and 15.8% (inactive) | 7.82% (active) and 10.7% (inactive) | 38.2% (inactive) | – | 48.2% (inactive) and 51% (inactive) | 20% (inactive) and 22.5% (inactive) | 45.6% (inactive) and 38.4% (inactive) | 32.1% (inactive) and 19.1% (inactive) | 20.3% (inactive) and 12.6% (inactive) | 76.1% (inactive) | 18% (inactive) and 16.9% (inactive) | 17.7% (inactive) and 16% (inactive)
4 | O=[N+]([O-])c1ccc(Oc2ccccc2)cc1 | 112% (inactive) and 117% (inactive) | 100% (inactive) and 122% (inactive) | 120% (inactive) and 116% (inactive) | 80.1% (inactive) and 87.6% (inactive) | 97.9% (inactive) and 103% (inactive) | 106% (inactive) and 105% (inactive) | 93.4% (inactive) and 126% (inactive) | 106% (inactive) and 96.9% (inactive) | -24% (active) and 92.5% (inactive) | 96.5% (inactive) and 92.6% (inactive) | 79% (inactive) and 93.9% (inactive) | – | 96.1% (inactive) and 97.3% (inactive) | 113% (inactive) and 121% (inactive) | 109% (inactive) and 103% (inactive) | 84.4% (inactive) and 104% (inactive) | 111% (inactive) | 100% (inactive) | 96.2% (inactive) and 107% (inactive) | 89.7% (inactive) and 102% (inactive)
5 | CCNC(=O)Nc1ccc(-c2nc3c(c(N4CCOC[C@@H]4C)n2)CCN(C2COC2)C3)cc1 | 41.7% (inactive) | 46.8% (inactive) and 17.4% (inactive) | 36.1% (inactive) and 14.7% (inactive) | 21.8% (inactive) and -6.18% (active) | 44.4% (inactive) and -22.3% (active) | 34.6% (inactive) and 7.24% (active) | 67.1% (inactive) and 0.578% (active) | -24.1% (active) and -36.2% (active) | 52.8% (inactive) and 12.2% (inactive) | 52.2% (inactive) and 8.79% (active) | 23.3% (inactive) and 6.21% (active) | – | 46.7% (inactive) and 23.1% (inactive) | 23.1% (inactive) and -13% (active) | 13.9% (inactive) and -35% (active) | 15.2% (inactive) and -12.9% (active) | 40.4% (inactive) and 16% (inactive) | 1.21% (active) | 90.4% (inactive) and 12.4% (inactive) | 47.9% (inactive) and 11.8% (inactive)
6 | O=C(N/N=C/c1cccc2ccccc12)C1CC1 | 98.6% (inactive) and 115% (inactive) | 72.5% (inactive) and 53% (inactive) | 104% (inactive) and 88.6% (inactive) | 90.1% (inactive) and 102% (inactive) | 131% (inactive) and 121% (inactive) | 127% (inactive) and 110% (inactive) | 108% (inactive) and 90% (inactive) | 102% (inactive) | 88.3% (inactive) | 67.1% (inactive) and 113% (inactive) | 85.6% (inactive) and 97.8% (inactive) | – | 122% (inactive) and 100% (inactive) | 101% (inactive) | 108% (inactive) and 117% (inactive) | 118% (inactive) and 107% (inactive) | 113% (inactive) and 112% (inactive) | 109% (inactive) and 98.6% (inactive) | 115% (inactive) and 97.8% (inactive) | 93.6% (inactive)
7 | COc1cc2c(Nc3ccc(Cl)c(Cl)c3F)ncnc2cc1OCC1C[C@@H]2CN(C)C[C@@H]2C1 (some centres undefined) | 74.2% (inactive) | -83% (active) and 41.9% (inactive) | -76.7% (active) and 18.4% (inactive) | -84.8% (active) and -66.7% (active) | -94.8% (active) and -18.4% (active) | -97.8% (active) and 8.5% (active) | -77.2% (active) and -2.69% (active) | -95.7% (active) and -81.6% (active) | -44.9% (active) and -0.854% (active) | -53% (active) | -48.5% (active) and 6.02% (active) | – | -89.8% (active) and 37.6% (inactive) | -42.7% (active) and 29.5% (inactive) | -87.7% (active) and -13.8% (active) | -70.1% (active) and -9.02% (active) | -53.9% (active) and 25.6% (inactive) | -16.9% (active) | -56.5% (active) and 29.6% (inactive) | -23.1% (active) and -45.4% (active)
8 | CC(C)Cc1ccc(C(C)C(=O)NCc2ccc(Cn3c(=O)sn(CCCI)c3=O)cc2)cc1 (centres undefined) | 104% (inactive) and -40.1% (active) | 90.6% (inactive) and -64.7% (active) | 90.4% (inactive) and -76.9% (active) | 70.3% (inactive) and -100% (active) | 99.8% (inactive) and -90.7% (active) | 72% (inactive) and -100% (active) | 92.1% (inactive) and -82.9% (active) | 79.4% (inactive) and -2.41% (active) | 37% (inactive) and 2.58% (active) | 49% (inactive) and -3.72% (active) | 96.5% (inactive) and -19.8% (active) | 96.3% (inactive) and -30.2% (active) | – | 84.9% (inactive) and -53.2% (active) | 70.9% (inactive) | – | 92.7% (inactive) and -86% (active) | 92.1% (inactive) and -1.05% (active) | – | 56.4% (inactive) and 2.84% (active)
9 | COc1cc(Nc2nc3ccccc3nc2NS(=O)(=O)c2ccc(NC(=O)c3ccc(C)c(OC)c3)cc2)cc(OC)c1 | 45.7% (inactive) | 40.1% (inactive) and 8.65% (active) | 49.1% (inactive) and 14.8% (inactive) | 12.2% (inactive) and -20% (active) | 54.1% (inactive) and -35.5% (active) | 53.1% (inactive) and 1.39% (active) | 62.2% (inactive) and -11.6% (active) | 18.9% (inactive) and -44.3% (active) | 20% (inactive) | 37.5% (inactive) and 7.47% (active) | 8.4% (active) | – | 71.2% (inactive) and 3.89% (active) | 43.3% (inactive) and -2.71% (active) | 49% (inactive) and -44% (active) | – | 51.6% (inactive) and 6.96% (active) | 3.34% (active) | 75.5% (inactive) and 2.39% (active) | 31.3% (inactive) and 8.54% (active)
10 | CCOC(=O)Nc1nc2ccccc2[nH]1 | 110% (inactive) and 51% (inactive) | 95.6% (inactive) and 68.4% (inactive) | 95.1% (inactive) and 34.9% (inactive) | 94.5% (inactive) and 51.5% (inactive) | 111% (inactive) and 64.6% (inactive) | 103% (inactive) and 52.6% (inactive) | 93.6% (inactive) and 40.7% (inactive) | 117% (inactive) and 42.3% (inactive) | 98.9% (inactive) and 27.8% (inactive) | 120% (inactive) and 16.7% (inactive) | 97.3% (inactive) and -1.09% (active) | 97.7% (inactive) and 50.6% (inactive) | – | – | 103% (inactive) and 31.1% (inactive) | 114% (inactive) and 39.3% (inactive) | 122% (inactive) and 1.16% (active) | 11.2% (inactive) | 104% (inactive) and 3.49% (active) | 98.9% (inactive)
